# Experimental data as given in article PMC4552634, “A New Set of Chemical Starting Points with Plasmodium falciparum Transmission-Blocking Potential for Antimalarial Drug Discovery” (PLoS ONE, 2015).
# In all, about 13,000 compounds went through this assay and about 3,200 (25%) showed an effect of 50% or more. The list shows a part of the results.
# Test system: P. falciparum stage V gametocytes
# Parameters: BacTiter-Glo ATP luminescence viability of purified stage V gametocytes in 384-well plates, per cent inhibition versus DMSO
# Settings: 48 h, 5 µM; inhibitor
row,Structure (SMILES),% Inhibition [%]
1,O=C(Nc1ccc(S(=O)(=O)N2CCOCC2)cc1)c1cc(-c2cc(Cl)ccc2O)n[nH]1 [TCMDC-125204],-22.77
2,O=C(Nc1cccc(-c2cccc(-c3nc4ccc(C(F)(F)F)cc4[nH]3)c2)c1)Nc1ccc(F)c(F)c1F [TCMDC-133229],80.27
3,O=C(/C=C/C=C/c1ccccc1)NCCCCCN1CCC(c2c[nH]c3ccccc23)CC1 [TCMDC-139216],106.6
4,CC(C)N1CCC(NCc2ccc(-c3ccc(Cl)cc3)cc2)CC1 [TCMDC-141359],35.52
5,COc1cccc(C(O)CNc2ccnc(Nc3cccc(-c4csc(C)n4)c3)n2)c1 (centres unmarked) [TCMDC-136574],8.83
6,CCOC(=O)c1ccc(NC(=O)Nc2cccc(-c3ccc(-c4nc5ccccc5[nH]4)cc3)c2)cc1 [TCMDC-133266],-19.34
7,CC(=O)Nc1ccc(C(=O)Nc2cccc(-c3ccc(-c4nc5ccc(C(F)(F)F)cc5[nH]4)cc3)c2)cn1 [TCMDC-136832],60.22
8,Cc1cccc2[nH]c(-c3ccc(-c4cccc(NC(=O)c5ccncc5)c4)cc3)nc12 [TCMDC-136958],22.27
9,Cn1c(Nc2cc(C(C)(C)C)on2)nc2cc(Nc3ccnc(Nc4cccc(S(=O)(=O)N5CCOCC5)c4)n3)ccc21 [TCMDC-134098],97.72
10,COc1cc(CNC[C@@H](O)[C@H](Cc2ccccc2)NC(=O)c2cc(C3CCCC3)cc(N3CCCS3(=O)=O)c2)cc(OC)c1 [TCMDC-134560],26.15
11,O=C(NCCCCCN1CCCN(C(=O)Nc2ccc(F)c(C(F)(F)F)c2)CC1)C1CC1c1ccc(Cl)c(Cl)c1 (stereo not drawn) [TCMDC-136254],10.75
12,CCOC(=O)C(C#N)NC(=O)C=Cc1ccccc1 (stereo not drawn) [TCMDC-131634],-4.008
13,Cc1cc(NC(c2ccc(Cl)cc2)c2ccc3cccnc3c2O)no1 (stereo not drawn) [TCMDC-123828],23.63
14,FC(F)(F)Oc1ccc(Nc2cc(-c3ccncc3)nc(-c3cccnc3)n2)cc1 [TCMDC-125416],22.38
15,CCNc1cc(C(=O)N[C@@H](Cc2ccccc2)[C@H](O)CNCCCc2ccc(OC)cc2)cc(N2CCCC2=O)c1 [TCMDC-141685],6.049
16,CC(C)C[C@H](NC(=O)OC(C)(C)C)C(=O)Nc1ccc(Cc2ccc(NC(=O)[C@H](CC(C)C)NC(=O)OC(C)(C)C)cc2)cc1 [TCMDC-131866],-6.979
17,O=S(=O)(c1ccc(OCc2ccc(Cl)cc2)cc1)c1cc2c(c(-c3ccc(F)cc3)c1)CCN(CC1CC1)CC2 [TCMDC-135736],93.21
18,CCC(ON1C(N)=NC(N)=NC1(C)C)c1ccccc1 (stereo not drawn) [TCMDC-131604],-12.67
19,CC1CN(Cc2ccc(-c3ccc(-c4nc5ccccc5[nH]4)cc3)cc2)CC(C)O1.O=C(O)C(F)(F)F (centres unmarked) [TCMDC-133828],-35.16
20,COc1ccc(NC(=O)[C@H](Cc2ccccc2)Nc2cc(C)nc(NCCc3ccccn3)n2)cc1 [TCMDC-134746],109.1
21,Oc1ccc(Nc2nc(NCc3ccco3)c3ccccc3n2)cc1 [TCMDC-124015],-74.78
22,CC(Cc1ccc(NC(=O)c2ccc(NCCc3ccccc3)cc2)cc1)NCCc1cccc(Cl)c1 (centres unmarked) [TCMDC-139832],47.1

row,Structure (SMILES),% Inhibition [%]
1,Cc1ccc(Oc2ccc(NC(=O)CNc3ccccc3N3CCCC3=O)cc2)cc1 [TCMDC-125245],-23.96
2,COc1cc(C2CCN(CCCCNC(=O)c3ccc(NC(=O)c4cc(C(F)(F)F)cc(C(F)(F)F)c4)cc3)CC2)ccc1OC(C)C [TCMDC-138285],55.31
3,Cc1cccc2[nH]c(-c3cccc(-c4cccc(CN5CCC(CO)CC5)c4)c3)nc12 [TCMDC-133131],-22.3
4,COC(=O)CCn1c(C2CCN(CC3CCC(NC(=O)/C=C/c4ccc(Cl)c(Cl)c4)CC3)CC2)nc2ccccc21 (stereo not drawn) [TCMDC-140309],-7.996
5,O=C(NC1CC1)c1ccc(N2CCCCN2CCc2ccccc2)c(C(F)(F)F)c1 [TCMDC-135276],0.5792
6,Cc1ccc2nc(-c3ccccc3Nc3ccnc4cc(-c5nccs5)ccc34)[nH]c2c1 [TCMDC-138345],108.2
7,N#Cc1cccc(-c2cccc(C(=O)NC3CCC(CCN4CCc5ccc(C#N)cc5CC4)CC3)c2)c1 (stereo not drawn) [TCMDC-139681],-20.07
8,COC(=O)[C@@H](NC(=O)[C@@H](Nc1ccc(C#N)c2ccccc12)C(C)(C)C)c1ccc(O)cc1 [TCMDC-136607],78.97
9,COc1cc(O)c2c(=O)c(OC)c(-c3cccc(Cl)c3OCC(=O)O)oc2c1OC [TCMDC-131682],2.376
10,COC(=O)c1ccc(CC(C)NCC(O)c2ccccc2Cl)cc1 (centres unmarked) [TCMDC-131422],7.207
11,CNCCNCc1cccc(-c2cccc(-c3nc4ccc(F)cc4[nH]3)c2)c1 [TCMDC-132840],70.05
12,Oc1ccc(CCNc2nc(NCCCOc3cccc(-c4ccccc4)c3)nc(N3CCNCC3)n2)cc1 [TCMDC-134043],-9.264
13,CCOC(=O)c1ccc(NC(=O)NCCCC2CCCN(CCCCCNC(=O)/C=C/c3ccc(Cl)c(Cl)c3)C2)cc1 (centres unmarked) [TCMDC-139516],55.81
14,CN(C)CCOc1ccc(/C(=C(/CCCn2ccnc2)c2ccccc2)c2ccc(O)cc2)cc1 [TCMDC-138900],-20.55
15,O=C(/C=C/c1ccc(Cl)c(Cl)c1)NC1CCN(CCNC(=O)c2cccc(Cl)c2)CC1 [TCMDC-141950],-32.49
16,NC(N)=NN=Cc1ccc2ccc3ccccc3c2c1 [TCMDC-137902],101.6
17,CCN(CCCN1CCCCC1)c1cc(C)nc(Nc2ccc(C)cc2)n1 [TCMDC-132427],-21.39
18,CCOC(=O)N/N=C/[C@H](CCc1ccccc1)NC(=O)[C@H](CC(C)C)NC(=O)c1cc2cccc(OC)c2o1 [TCMDC-135928],10.67
19,Cc1ccc(-c2noc(COc3ccccc3C(=O)NC3CCCC3)n2)cc1 [TCMDC-124748],47.39
20,CC(CNC(=O)C(c1cc2ccccc2o1)N1CCN(C(c2ccccc2)c2ccccc2)CC1)c1ccccc1 (centres unmarked) [TCMDC-141010],11.08
21,O=C(COc1ccc(Cl)cc1)N1CCC(CN2CCC(c3c[nH]c4ccccc34)CC2)CC1 [TCMDC-139943],-35.41
22,CCC(=C(CC)c1ccc(O)c(CNC2CCCCC2)c1)c1ccc(O)c(CNC2CCCCC2)c1 [TCMDC-137481],84.66

row,Structure (SMILES),% Inhibition [%]
1,C=CCc1cc(SC)ccc1Oc1ccc(N)cc1 [TCMDC-137690],-96.62
2,c1cc(CNC2Cc3ccc(-c4cccs4)cc3C2)cc(-n2ccnc2)c1 (stereo not drawn) [TCMDC-134830],-2.028
3,CN(C)Cc1ccc(O)c(-c2ccc(C(C)(C)C)cc2)n1 [TCMDC-124147],10.19
4,COc1ccc2[nH]cc(C3CCN(CCCCNC(=O)c4ccc(NC(=O)c5ccc(Cl)cc5)cc4)CC3)c2c1 [TCMDC-138328],-10.4
5,CCC(C)C#Cc1c(C)nc(N)nc1N (centres unmarked) [TCMDC-137729],-55.19
6,O=C(O)CCCN1CCCC(=C(c2ccccc2)c2ccccc2)C1 [TCMDC-141969],-38.14
7,COc1ccc(C(=O)CCC(=O)N(Cc2ccc(-c3ccc(CNCCc4ccccc4)cn3)cc2)C(C)CN(C)C)cc1F (centres unmarked) [TCMDC-141554],109.3
8,COC(=O)c1ccccc1N1CCN(CCCCNC(=O)c2ccc(NC(=O)c3cc(Cl)cc(Cl)c3)cc2)CC1 [TCMDC-138235],7.414
9,CCN(CCCN1CCCCC1)c1cc(C)nc(Nc2cccc(C(F)(F)F)c2)n1 [TCMDC-132451],9.673
10,O=C(Nc1ccc(OC2CCN(Cc3ccc(F)cc3)CC2)c(Cl)c1)c1cccs1 [TCMDC-133746],32.62
11,O=C(/C=C/c1ccc(Cl)c(Cl)c1)NCCCCCN1CCC(NC(=O)Nc2cccc(Cl)c2F)CC1 [TCMDC-135721],-53.7
12,Fc1ccc2[nH]c3c(NCCN4CCCCC4)ncnc3c2c1 [TCMDC-123757],-41.7
13,CN(C)CCN(C)Cc1ccc(-c2ccc(NC(=O)c3cccc(Cl)c3)cc2)cc1 [TCMDC-132593],39.43
14,N#Cc1ccc(N(CCOc2ccc(Cl)c(Cl)c2)Cc2ccccc2C(F)(F)F)cc1C(F)(F)F [TCMDC-132795],-20.83
15,COc1ccc(-c2cc(-c3ccc(S(C)(=O)=O)cc3)cnc2N)cn1 [TCMDC-133351],104.2
16,C=CCN1CCC(N(Cc2cccc(Oc3ccccc3)c2)C(=O)C(c2ccccc2)c2ccccc2)CC1 [TCMDC-139601],20.39
17,O=C(Cn1c(CCc2cccc(F)c2F)cc(=O)c2cccnc21)N(CCn1ccnc1)Cc1ccc(-c2ccc(C(F)(F)F)cc2)cc1 [TCMDC-141474],11.29
18,Cc1ccc(Nc2nc(C)cc(NC3CC3)n2)cc1 [TCMDC-133469],5.355
19,OC(CNc1ccnc(Nc2cccc(Cl)c2)n1)c1cccc(C(F)(F)F)c1 (centres unmarked) [TCMDC-136586],-39.19
20,Cc1ccc(NC(=O)c2ccc(NCCCN(C)Cc3ccccc3)c([N+](=O)[O-])c2)cc1F [TCMDC-125686],12.99
21,O=C(Cn1c(CCc2cccc(F)c2F)cc(=O)c2ccccc21)N(Cc1ccc(-c2ccc(C(F)(F)F)cc2)cc1)C1CCN(CCO)CC1 [TCMDC-141226],84.4
